# Experimental data reported in PubChem BioAssay (EPA / NIEHS).
# The source made the active and inactive calls. Rule for the calls: active = hit-call score of the fitted dose curve at least 0.9, where 1 is the maximum; inactive = score below 0.9.
# Read-out: Heat shock 70 kDa protein 1 (HSPA1A), gene 3303
# Assay: LTEA_HepaRG_HSPA1A: Life Technologies and Expression Analysis (LTEA) Assay for Heat shock 70 kDa protein 1 (HSPA1A) using HepaRG (AID 2283502)
# Details: mRNA level, 48 h; actives raise or lower the signal
# Experimental: LTEA_HepaRG is a cell based, multiplexed-readout assay that uses HepaRG, a human liver cell line, with measurements taken at 48 hours after chemical dosing on a 96-well plate.LTEA_HepaRG_HSPA1A is one of 102 assay component(s) measured in the LTEA HepaRG cell culture assay. It is a marker of Oxidative Stress.Data from the assay component LTEA_HepaRG_HSPA1A was analyzed into 1 endpoint. This assay endpoint, LTEA_HepaRG_HSPA1A, was analyzed with bidirectional fitting relative to DMSO as the negative control and baseline of activity. Using a type of inducible reporter, measures of mRNA induction for gain or loss-of-signal activity can be used to understand regulation of transcription factor activity. To generalize the intended target to other relatable targets, this assay endpoint is annotated to the dna binding intended target family, where the subfamily is heat shock protein.
# A total of 1060 chemcials from the ToxCast library were tested in eight-point concentration-response experiments. Cell culture and cytotoxicity assays were conducted at Thermo Fisher Scientific's Custom Services facility (Madison, WI). A single lot of human HepaRG cells (Thermo Fisher Scientific, Frederick, MD) was used for the cell culture experiments. 96-well format collagen type I coated plates of human HepaRG cells were prepared using established methods. Briefly, cryopreserved HepaRG cells were thawed, plated at a density of approximately 100,000 cells/well in HepaRG Thaw, Plate, and General Purpose media (HPRG770, Thermo Fisher Scientific), and incubated for 48 hours. 0.5% DMSO was selected as vehicle control to balance the requisite need of DMSO in HepaRG cultures to maintain differentiation (for example, baseline metabolism, proportions of hepatocytes vs. cholangiocytes), while enabling further hepatic receptor pathway activation (for example, PXR and CAR) in response to chemical exposure. 48 hours after plating, the culture medium was replaced with HepaRG Serum-Free Incudtion Media. Cells were exposed to each test chemical in duplicate and maintained in CO2 incubators for another 48 hours. Chemical plates were thawed to room temperature and 200x concentrations of treatment groups were prepared. 8-point conentration-reponse curves were made with the highest exposure at 100 uM, followed by half-log dilutions, all in 0.5% DMSO. Each test plate contained variouse controls, induction positive controls (1mM phenobarbital), cytotoxicity positive controls ([…] aflatoxin B1), vehicle controls (0.5% DMSO), and total lysis controls (0.5% DMSO). Cell morphology images were taken using an Essen IncuCyte FLR automated microscope, with six 96-well plates imaged in about 24 minutes. Images were captured and exported and JPEG files. Spent culture media was transfered to black-well plates for the LDH assay, and remaining media was sorted at -80 C for later use. Cells were treated with RLT buffer and frozen until shipped for gene expression analysis. Total RNA was isolated from the cell suspension in 75 uL of Buffer RLT (Qiagen, Germantown, MD 20874) by Quintiles/Expression Analysis (Durham, NC) using a custom isolation procedure. Total RNA from each plate well was transferred to a preamplification plate. Fluidigm's 96.96 Dynamic ArrayTM (Fluidigm, Amsterdam, the Netherlands) technology was used for gene expression analyses by quantitative reverse transcription polymerase chain reaction (qRT-PCR, performed by Quintiles/Expression Analysis, Durham, NC)89. Standard TaqManTM Assays (Applied Biosystems/ThermoFisher Scientific, Foster City, CA) were used to assess the expression of 93 genes selected based on their selectivity and sensitivity to important hepatic receptors known to be modulated by environmental chemicals; importance in human hepatocyte functionality; and hepatotoxicity. […]
SMILES,outcome,AC50
O=[Si]=O,inactive,–
Cc1cc(Cc2ccc(N)c(C)c2)ccc1N,inactive,–
CSc1ccc(Oc2ccc(S(N)(=O)=O)cc2CN(C)C)cc1C,inactive,–
Nc1nc(Cl)nc2c1ncn2[C@H]1C[C@H](O)[C@@H](CO)O1,inactive,–
Oc1ccccc1O,inactive,–
CCCCCCC(C=O)=Cc1ccccc1,inactive,–
O=C1OC(c2ccc(O)cc2)(c2ccc(O)cc2)c2ccccc21,–,50 µM (active)
NC(=Nc1ccccc1)Nc1ccccc1,inactive,–
C#CC(O)C(CC)CCCC (stereo not given),inactive,–
CS(=O)(=O)c1ccc([C@@H](C[C@H]2CCC(=O)C2)C(=O)Nc2cnccn2)cc1Cl,–,13.4 µM (active)
CCCCOC(=O)CCCCC(=O)OCCCC,inactive,–
NC=O,inactive,–
CN(C)C(=O)NC1(c2ccccc2)CCN(CCC[C@]2(c3ccc(Cl)c(Cl)c3)CCCN(C(=O)c3ccccc3)C2)CC1,–,20.5 µM (active)
C/C=C/c1ccc(OC)cc1,inactive,–
CCCCC(CC)CO (stereo not given),inactive,–
O=C(O)CN(CC(=O)O)CC(=O)O,inactive,–
CO[C@@H]1COCC[C@@H]1N[C@@H]1CC[C@@](C(=O)N2CCc3ncc(C(F)(F)F)cc3C2)(C(C)C)C1,inactive,–
N[C@@H](Cc1c[nH]c2ccccc12)C(=O)O,inactive,–
COc1ccc(OC(F)(F)F)cc1CN[C@H]1CCCN[C@H]1c1ccccc1,–,73.3 µM (active)
O=Cc1ccccc1C=O,inactive,–

SMILES,outcome,AC50
CN(C)CCCN1c2ccccc2Sc2ccc(Cl)cc21,–,76.9 µM (active)
CCOCCOCCO,inactive,–
CCCC[C@H]1CN(CC2CCOCC2)C(=O)OC12CCN(C1(C)CCN(C(=O)c3c(C)ncnc3C)CC1)CC2,inactive,–
CC(=O)O,inactive,–
O=NO,inactive,–
NCCOCCOCCN,inactive,–
CC(=O)[C@@]1(O)CC[C@H]2[C@@H]3CCC4=CC(=O)CC[C@]4(C)[C@H]3CC[C@@]21C,inactive,–
COC(=O)CCCC(=O)OC,inactive,–
CC(=O)CC(c1ccccc1)c1c(O)c2ccccc2oc1=O (stereo not given),inactive,–
O=C1NC(=O)C(c2ccccc2)(c2ccccc2)N1,inactive,–
CCCCCCCCCCCCCCCCO,inactive,–
CN(C)CCCN(C)CCCN(C)C,inactive,–
c1ccc2occc2c1,inactive,–
CC(=O)O[C@]1(C(C)=O)CC[C@H]2[C@@H]3C=C(Cl)C4=CC(=O)[C@@H]5C[C@@H]5[C@]4(C)[C@H]3CC[C@@]21C,–,83.4 µM (active)
S=c1[nH]c2ccccc2s1,inactive,–
O=C(Oc1ccccc1)c1cccc(C(=O)Oc2ccccc2)c1,inactive,–
CCCCC(CC)COP(=O)(OCC(CC)CCCC)OCC(CC)CCCC (stereo not given),inactive,–
Cn1cnc2c1c(=O)[nH]c(=O)n2C,inactive,–
CCC(C)N(C)C(=O)c1cc2ccccc2c(-c2ccccc2Cl)n1 (stereo not given),inactive,–
Oc1ccc(O)cc1,inactive,–
